DT40 TDP1 no CPT: qHTS for Inhibitors of human tyrosyl-DNA phosphodiesterase 1 (TDP1): qHTS in cells in absence of CPT | actives 15% (n = 420,000) | Potency, µM (titrated, usually from 46.2 µM), for inactives: top-dose activity change, negative = growth inhibition, hits mostly inhibitors | DT40 Tdp1-/- hTDP1 cells, no CPT, ATP luminescence, 48 h; also: potency is read from the fitted curve at half-maximal effect; nearly all actives have a fitted effect of over 55% in size
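Stably hTDP1-transfected Tdp1-null chicken DT40 cells were treated with library compounds minus camptothecin and grown for at least 48 hr at 37 °C, after which cellular ATP was quantified by luminescence.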
HT1080-NT tox: kills 2HG-producing HT-1080-NT fibrosarcoma cells | HT-1080-NT fibrosarcoma viability, CellTiter-Glo ATP luminescence, 48 h | actives 1.6% (n = 360,000) | AID 686970 | Potency, µM (highest dose often 46.1 µM), without a hit: top-dose activity, negative = less viability, usual class: cytotoxic;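 also: NT is the 2HG producing partner of a matched IDH1 knockdown line; potency is read from the fitted curve at half-maximal effect; 0% = DMSO-treated cells and -100% = media-only wells without cells; nearly all actives have a fitted effect of over 55% in size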
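750 cells/well, RPMI + 5% FBS; 2 h settle, compound pin-transfer, 48 h at 37 degrees C. CellTiter-Glo 10 min RT, luminescence. Normalized to DMSO and media-only wells.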
IL-1B inflam inh: inflammasome signaling inhibition, IL-1 beta readout; THP-1 LPS/ATP IL-1B secretion, AlphaLISA, 16 h; stronger effect = lower value; AID 743279; actives 4.7% (n = 360,000); activity change, % at 57.5 µM; in the data active = activity change below about -50%; inconclusive = mostly about -30% to -49%
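THP-1 cells pretreated 1 hr with compounds (up to 57.5 uM final), then stimulated with LPS (250 ng/mL final) plus ATP (1.25 mM final); secreted IL-1B measured by AlphaLISA after 16 hr, decreased signal indicating inhibition.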
HT1080 IDH1KD tx: kills HT-1080 cells with IDH1 knockdown | HT-1080 IDH1 knockdown viability, ATP luminescence, 48 h | Potency, µM (top dose mostly 46.1 µM), for inactives: at the highest dose activity, negative = toxicity, most hits filed as cytotoxic | actives 2% (n = 360,000);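 also: potency is read from the fitted curve at half-maximal effect; 0% = DMSO wells and -100% = cell-free medium wells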
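Assay cells: HT-1080 with IDH1 knockdown, 750 per well, RPMI/5% FBS. Exposure: 48 h at 37 °C following 2 h pre-incubation. Read: CellTiter-Glo luminescence; fitted concentration-response, curve class assigned.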
DT40 TDP1 CPT: growth inhibition of DT40 Tdp1-/-;hTDP1 cells with camptothecin (screen for TDP1 inhibitors) | chicken DT40 Tdp1-/-;hTDP1 cells + 20 nM CPT, ATP luminescence, 48 h | Potency, µM (top dose mostly 46.2 µM), without a hit: at the highest dose activity change, negative = growth inhibition, usual class: inhibitors | actives 12% (n = 420,000); also: potency is read from the fitted curve at half-maximal effect; nearly all actives have a fitted effect of over 55% in size
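Chicken DT40 Tdp1-/- cells complemented with human TDP1, 400 cells/well, exposed to compounds plus 20 nM camptothecin for at least 48 h at 37 C; viability read as ATP content by CellTiter-Glo luminescence.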
Starred values were filed as active, the others as inactive; ? = inconclusive; . = not tested or not shown; [ ] = remark or other dose. Rows were chosen to be rich in hits. Some 19% of all compounds tested hit in one or more screens of this group. Unless noted, calls follow the shape of the dose curve; as a rule, active = well fitted curve in the direction sought with a large enough effect; inconclusive = small, poorly fitted or top-dose-only effect, or another doubt; inactive = no such curve, though single readings can be large; an effect the other way counts as inactive or inconclusive. Unless noted, % is scaled to controls: 0 for no effect and ±100 for the full control effect.

SMILES	DT40 TDP1 no CPT	HT1080-NT tox	IL-1B inflam inh	HT1080 IDH1KD tx	DT40 TDP1 CPT
CN1c2cc(Cl)ccc2-c2nc(SCC(=O)Nc3ccc(F)cc3F)ncc2S1(=O)=O	16.4µM*	.	.	.	23.1µM*
Cc1ccc(-c2csc(NC(=O)CSC3=NCCS3)n2)cc1	-28.7%	-3.6%	?	-2.8%	?
O=C(Cc1ncc(C(F)(F)F)cc1Cl)Nc1ccc(F)cc1	-21.5%	9.9%	12.6	11.5%	-2.7%
CCCCn1c(N)c(N(CC(C)C)C(=O)CSCc2cccc(C)c2)c(=O)[nH]c1=O	10.5%	1.7%	-11.7	-9.0%	22.9%
O=C(CCC1CCCN(Cc2ccc3c(c2)CCO3)C1)NCc1ccc(F)c(F)c1 (stereo not given)	-9.5%	-1.1%	1.1	0.7%	-4.2%
COc1cc(C(=O)NCCC(=O)NCc2ccc3c(c2)OCO3)cc(OC)c1OC	-2.4%	9.4%	0.0	-1.4%	0.4%
CCOc1cc(/C=N/O)cc(Br)c1OCc1ccc(Cl)cc1	?	?	-77.8*	?	?
COc1ccc(OC)c2[nH]c(C(=O)N/N=C/c3ccccc3O)cc12	3.66µM*	?	84.3	?	5.17µM*
Cc1nnc(NC(=O)CSc2ccccc2N)s1	8.3%	-17.1%	41.0	0.6%	-0.5%
CCCc1c(-c2cccc(Br)c2)ncn1Cc1ccccc1OC	20.6µM*	?	-17.2	?	?
COC(=O)Cn1c(C(=O)N2CCCC2)cc2c1C[C@H]1CN(C(=O)c3ccccc3)[C@@](Cc3ccc(F)cc3)(C(=O)OC)[C@@H]21	-25.0%	-3.7%	3.8	4.0%	?
O=C(/C=C/c1ccc(F)cc1)NC(=S)Nc1ccccc1C(=O)NC1CCCCC1	13µM*	2.5%	-2.5	4.4%	16.4µM*
COc1ccc(-c2nc(NC(=O)C3CC(=O)N(Cc4ccco4)C3)sc2C)cc1 (stereo not given)	11.6µM*	-5.5%	-28.0	-8.9%	16.4µM*
Cc1ccc(O)c(NC(=O)CCSc2nc(-c3ccco3)cc(C(F)(F)F)n2)c1	18.4µM*	.	.	.	?
Cc1ccc(CSc2cn(CC(=O)N3CCCCC3)c3ccccc23)cc1	23.1µM*	.	.	.	?
CCc1ccc(NC(=O)CSc2nc(-c3ccccc3Cl)nc3c2Cc2c(CO)cnc(C)c2O3)cc1	0.9%	.	.	.	?
COC(=O)CN1C(=O)CSc2ccc(S(=O)(=O)Nc3cccc(Cl)c3C)cc21	?	.	.	.	-2.6%
COc1ccccc1/C=C/C=N/NC(=O)c1ccccn1	-8.3%	?	-8.6	28.9%	1.6%
O=C(CC1SC(=O)N(c2ccccc2)C1=O)Nc1ccc(Cl)cc1 (stereo not given)	20.6µM*	13.6%	-0.4	10.8%	7.31µM*
O=C(Nc1cccc(-c2nc3ccccc3o2)c1)C(F)(F)F	2.91µM*	.	.	.	3.66µM*
CC(O)CN=c1cc(-c2ccccc2)oc2ccc(Cl)cc12 (stereo not given)	16.4µM*	?	-72.3*	?	?
COc1ccc(-n2ncc3c(NCCC4=CCCCC4)ncnc32)cc1	?	.	.	.	16.4µM*
COc1ccc(CN(C)C(=O)COC(=O)c2cc([N+](=O)[O-])ccc2N2CCCC2)c(OC)c1OC	20.6µM*	-1.9%	-20.6	-25.8%	?
O=C(Nc1ccc2ncccc2c1)Nc1ccc2ncccc2c1	8.2µM*	6.5%	.	8.8%	20.6µM*
COc1ccc(NC(=S)Nc2ccc3c(c2)c(=O)n(C)n3-c2ccccc2)cc1	?	-26.9%	-25.2	?	?
SMILES	DT40 TDP1 no CPT	HT1080-NT tox	IL-1B inflam inh	HT1080 IDH1KD tx	DT40 TDP1 CPT
O=C(c1ccccc1NS(=O)(=O)c1cccc([N+](=O)[O-])c1)N1CCCC1	-27.9%	11.3%	2.4	6.9%	-22.6%
O=c1c2ccccc2nc2n1CCN2Cc1ccc(Cl)cc1	?	?	-78.0*	-23.2%	18.4µM*
COc1ccc(OC)c(S(=O)(=O)NCc2ccc(N3CCN(C)CC3)cc2)c1	-19.5%	8.1%	8.6	8.3%	-2.6%
O=C(Nc1ccncc1)c1ccc2ccccc2c1	13µM*	-9.4%	-60.7*	-7.2%	?
O[C@@H]1CN(Cc2cccs2)[C@@H](c2ccc(Cl)cc2)C[C@H]1n1cc(C2CC2)nn1	?	?	-5.8	-28.3%	?
O=C(CSc1oc(-c2ccccc2)nc1S(=O)(=O)c1ccccc1)c1ccccc1	14.6µM*	.	.	.	11.6µM*
CC(C)(C)C1=C(C#N)C(c2cc3c(cc2Br)OCO3)C(C#N)=C(N)O1 (stereo not given)	-18.9%	12.2%	41.4	19.7%	-22.1%
O=[N+]([O-])/C(C(=C(Cl)Cl)N1CCN(Cc2ccccc2)CC1)=C1\NCCN1Cc1ccc(Cl)nc1	14.6µM*	-11.5%	?	-6.4%	?
O=C(Nc1nnc(S(=O)(=O)N2CCOCC2)s1)c1ccc(F)cc1	-3.6%	-15.1%	13.3	2.0%	11.1%
Cc1nc(C)c(C(=O)NCc2ccc(Cl)cc2)o1	?	0.0%	26.9	-4.1%	?
C[C@H]1CN([C@@H](C)CO)C(=O)CCCn2nncc2CO[C@@H]1CN(C)Cc1ccc(-c2ccccc2)cc1	10.3µM*	-29.2%	-24.6	?	9.2µM*
N#Cc1c(NC(=O)CSc2nc(N)cc(=O)[nH]2)sc2c1CCCC2	23.1µM*	-10.6%	68.7	-21.9%	?
Cc1cc2nc(C)c3c(n2n1)CCC3	-1.0%	8.9%	-3.0	9.8%	5.4%
CCN(c1ccccc1)S(=O)(=O)c1ccc(C(=O)N2CCCC(C(F)(F)F)C2)cc1 (stereo not given)	23.1µM*	-3.6%	1.6	-7.8%	8.2µM*
Cc1nc(SCC(=O)Nc2ccccc2)c2oc3ccccc3c2n1	-29.9%	5.3%	3.3	-2.0%	-5.2%
CC(=O)c1cccc(NC(=O)c2cccc3ccccc23)c1	-4.0%	1.6%	0.7	3.2%	-0.9%
Cc1cc(C(=O)NCc2nc(-c3cccc(NC(=O)c4ccccc4)c3)oc2C)nc(C)n1	-18.1%	.	.	.	-4.4%[9.04 µM]
Cn1c(N)c(C(=O)COC(=O)c2cc(S(=O)(=O)NCc3ccccc3)ccc2O)c(=O)n(C)c1=O	12.1%	3.4%	16.2	1.8%	9.7%
CN1c2ccccc2Oc2nnc(Cl)cc21	-22.3%	12.4%	-51.8*	1.8%	8.1%
COc1ccc(Cn2c(CCC(=O)Nc3ccc(OC)c(Cl)c3)nc3cccnc32)cc1	?	.	.	.	-21.5%
CCNc1ncc2nc(-c3ccc(Cl)cc3)c(=O)n(C3CC3)c2n1	-3.5%	.	.	.	3.4%

Screening data as filed in PubChem.
